Test results taken from PubChem BioAssay (Tox21).
A number with no mark means an inactive call. Records with an inconclusive call do not appear. A call without a number means that no potency is given here. The source made the active and inactive calls. Unless noted, calls follow the shape of the dose curve; as a rule, active = well fitted curve in the direction sought with a large enough effect in the repeat runs; inconclusive = weak or mixed curves; inactive = no such curve, though single readings can be large; an effect the other way counts as inactive or inconclusive.

What was measured:
[1] = target: Thyrotropin-releasing hormone receptor (Homo sapiens) (UniProt P34981); assay: qHTS assay to identify small molecule agonists of the thyrotropin-releasing hormone receptor (TRHR) signaling pathway (AID 1346891; calls by dose curve;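 also: HEK293 cells expressing TRHR with calcium dye readout; series mostly up to about 58 µM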)
Method in brief: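 In 1536-format, 1500 TRHR-Hek293 cells per well grew 18 h, took up calcium dye for 2 h at 37 °C, received compound, and were read kinetically; 15-point titrations, triplicates.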

[2] = Caspase-3/7 induction in CHO-K1 cells by small molecules, qHTS cell viability counter screen (AID 1346979); also: nearly all actives have a fitted effect of over 35% in size; also: potency is read from the fitted curve at half-maximal effect
Method in brief: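 To flag cytotoxic compounds, treated CHO-K1 wild-type cells were given CellTiter-Fluor at 16hr and read fluorescently after 1hr at 37C; the caspase-3/7 luminescence was measured in these same wells.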

[3] = Caspase-3/7 induction in CHO-K1 cells by small molecules, qHTS assay (AID 1346980); also: nearly all actives have a fitted effect of over 15% in size
Method in brief: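 Wild-type cells were seeded at 1,500 per well and settled 5 hr at 37 C, 5% CO2, then exposed to DMSO-dissolved compounds for 17 hr. Caspase-Glo 3/7 reagent was added, and luminescence was read after 30min at room temperature.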

[4] = Caspase-3/7 induction in HepG2 cells by small molecules, qHTS cell viability counter screen (AID 1346981); also: nearly all actives have a fitted effect of over 30% in size; also: potency is read from the fitted curve at half-maximal effect
Method in brief: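 Fluorescence read-out of live-cell protease activity (CellTiter-Fluor) after 1 hr with reagent. This was measured in the same wells as the caspase-3/7 luminescence, on HepG2 cells exposed to DMSO-dissolved compounds for 16 hr at 37 C.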

[5] = target: Nuclear receptor subfamily 1 group I member 2 (Homo sapiens) (UniProt O75469); assay: Human pregnane X receptor (PXR) small molecule agonists, qHTS assay (AID 1346982); also: nearly all actives have a fitted effect of over 35% in size; also: potency is read from the fitted curve at half-maximal effect
Method in brief: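 HepG2 PXR-Luc reporter line, 5% charcoal-stripped FBS; 5 hr pre-incubation, compound (DMSO) 24 hr at 37 C/5% CO2; ONE-Glo 30 min RT; luminescence read-out.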

[6] = Human pregnane X receptor (PXR) small molecule agonists, qHTS cell viability counter screen (AID 1346977); also: nearly all actives have a fitted effect of over 50% in size; also: potency is read from the fitted curve at half-maximal effect
Method in brief: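 Readout is CellTiter-Fluor fluorescence from PXR-Luc HepG2 cells. Plated cells rested 5hr, then were treated with compounds for 24hr at 37C and 5% CO2, with reagent present during the last hour.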

[7] = target: Nuclear receptor subfamily 1 group I member 2 (Rattus norvegicus) (UniProt Q9R1A7); assay: Rat pregnane X receptor (rPXR) activation by small molecules, qHTS assay (AID 1346983); details: rPXR luciferase reporter cells, One-Glo luminescence, 24 h; max activation: stronger effect = higher value; also: nearly all actives have a fitted effect of over 20% in size
Method in brief: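 Cell-based rPXR luciferase reporter assay, 2,000 cells per well, rested 5hr at 37 C before compound addition in DMSO, then 24 hr at 37 C. One-Glo reagent was added and luminescence read after 30 min at room temperature.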

[8] = target: Nuclear receptor subfamily 1 group I member 2 (Homo sapiens) (UniProt O75469); assay: CYP3A4 induction through human pregnane X receptor (PXR) by small molecules, qHTS assay (AID 1346984); also: nearly all actives have a fitted effect of over 40% in size; also: potency is read from the fitted curve at half-maximal effect
Method in brief: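 HepG2-derived DPX-2 line carrying PXR plus a CYP3A4-promoter luciferase reporter; cells plated 5 hr, compound-exposed 24 hr at 37C. CYP3A4 activity probed with 3uM (final) Luciferin-IPA for 3hr, then luciferase read after One-Glo.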

[9] = target: Nuclear receptor subfamily 1 group I member 2 (Homo sapiens) (UniProt O75469); assay: Human pregnane X receptor (PXR) activation by small molecules, qHTS assay (AID 1346985); also: nearly all actives have a fitted effect of over 40% in size; also: potency is read from the fitted curve at half-maximal effect
Method in brief: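 DPX-2 cells (HepG2 co-transfected with a PXR response element and a CYP3A4-promoter luciferase construct) were seeded at 2,000 per well, rested 5 hr at 37C, then exposed to DMSO-dissolved compounds for 24 hr. Activation was read as luciferase luminescence.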

[10] = Caspase-3/7 induction in HepG2 cells by small molecules, qHTS assay (AID 1346978); also: nearly all actives have a fitted effect of over 15% in size
Method in brief: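 Wild-type HepG2 cells (2,000/well) were settled 5 h at 37 C, 5% CO2, then exposed to compounds in DMSO for 17 h. Caspase-3/7 activity was read by luminescence 30 min after adding Caspase-Glo 3/7 reagent at room temperature.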

Chain of Thyrotropin-releasing hormone receptor (Homo sapiens) (P34981 whole entry, looked up): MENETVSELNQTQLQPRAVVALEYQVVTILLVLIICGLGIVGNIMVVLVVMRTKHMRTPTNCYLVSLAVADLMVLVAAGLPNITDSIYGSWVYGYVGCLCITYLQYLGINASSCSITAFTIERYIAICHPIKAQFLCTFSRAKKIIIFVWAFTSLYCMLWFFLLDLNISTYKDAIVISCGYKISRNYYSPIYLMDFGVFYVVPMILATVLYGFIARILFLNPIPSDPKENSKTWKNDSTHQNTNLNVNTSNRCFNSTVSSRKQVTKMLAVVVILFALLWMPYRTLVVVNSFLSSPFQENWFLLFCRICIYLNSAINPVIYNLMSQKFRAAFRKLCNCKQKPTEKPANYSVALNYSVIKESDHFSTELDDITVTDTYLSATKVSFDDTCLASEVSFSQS
Chain of Nuclear receptor subfamily 1 group I member 2 (Homo sapiens) (O75469 whole entry, looked up): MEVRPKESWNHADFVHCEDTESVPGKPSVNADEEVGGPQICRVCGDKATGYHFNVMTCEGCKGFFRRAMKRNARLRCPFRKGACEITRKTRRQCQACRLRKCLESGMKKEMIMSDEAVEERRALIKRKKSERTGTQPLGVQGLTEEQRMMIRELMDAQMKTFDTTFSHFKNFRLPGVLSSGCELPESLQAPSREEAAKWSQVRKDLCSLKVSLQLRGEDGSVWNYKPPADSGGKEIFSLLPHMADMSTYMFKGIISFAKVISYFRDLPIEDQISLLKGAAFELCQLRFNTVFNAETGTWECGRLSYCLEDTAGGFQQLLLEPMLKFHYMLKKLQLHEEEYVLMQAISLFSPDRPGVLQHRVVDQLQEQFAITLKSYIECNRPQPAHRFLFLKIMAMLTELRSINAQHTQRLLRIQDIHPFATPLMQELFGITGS
Chain of Nuclear receptor subfamily 1 group I member 2 (Rattus norvegicus) (Q9R1A7 whole entry, looked up): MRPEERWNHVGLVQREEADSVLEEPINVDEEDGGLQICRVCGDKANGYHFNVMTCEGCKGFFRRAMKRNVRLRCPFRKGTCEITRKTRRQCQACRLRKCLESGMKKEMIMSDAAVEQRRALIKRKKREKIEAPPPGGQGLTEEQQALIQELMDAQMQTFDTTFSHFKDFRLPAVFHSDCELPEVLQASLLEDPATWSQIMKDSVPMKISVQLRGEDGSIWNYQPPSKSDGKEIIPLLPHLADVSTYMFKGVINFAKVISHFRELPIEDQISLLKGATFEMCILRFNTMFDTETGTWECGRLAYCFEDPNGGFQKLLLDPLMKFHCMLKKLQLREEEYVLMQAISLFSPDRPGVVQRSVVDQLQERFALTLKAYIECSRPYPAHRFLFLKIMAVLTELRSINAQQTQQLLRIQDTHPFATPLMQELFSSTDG

| SMILES | outcome [1] | Potency [2] | Potency [3] | Potency [4] | Potency [5] | Potency [6] | max activation [7] | Potency [8] | Potency [9] | Potency [10] |
| --- | --- | --- | --- | --- | --- | --- | --- | --- | --- | --- |
| CCOc1cc(OCC)c(C(C)=O)cc1OCC | inactive | 26.8 µM (active) | inactive | 42.5 µM (active) | 26.8 µM (active) | – | – | – | – | – |
| Cc1ccc(S(=O)(=O)NC(=O)NC2CCCC2)cc1 | inactive | inactive | inactive | inactive | inactive | inactive | -4.06% | inactive | inactive | – |
| Nc1ccc(C(=O)Oc2ccccc2)c(O)c1 | inactive | inactive | inactive | inactive | inactive | inactive | 0.405% | inactive | inactive | – |
| CC(C(=O)O)c1ccc(/C=C2\CCCCC2=O)cc1 (centres undefined) | – | inactive | inactive | inactive | – | inactive | – | – | – | inactive |
| CC(=O)Oc1cccc2c1C(=O)c1c(OC(C)=O)cc(C(=O)O)cc1C2=O | inactive | 29.8 µM (active) | inactive | 29.8 µM (active) | inactive | 29.8 µM (active) | – | – | – | – |
| COc1ccnc2c1CCCCC2S(=O)c1nc2ccccc2[nH]1 (centres undefined) | inactive | inactive | inactive | inactive | 29.8 µM (active) | inactive | – | – | – | – |
| C[C@H](N)C(=O)N[C@@H](C)C(=O)NC1[C@H]2CN(c3nc4c(cc3F)c(=O)c(C(=O)O)cn4-c3ccc(F)cc3F)C[C@@H]12 (some centres undefined) | inactive | 7.5 µM (active) | inactive | – | 21.1 µM (active) | – | – | – | – | – |
| O=C(Nc1ccccc1)c1cc([N+](=O)[O-])ccc1Cl | inactive | – | inactive | inactive | 61.1 µM (active) | inactive | – | – | – | – |
| Cc1ccc2c(Cl)cc(Cl)c(O)c2n1 | inactive | inactive | inactive | inactive | inactive | inactive | – | – | – | – |
| CCn1nc(Cc2ccccc2)cc1C1CCN(C[C@H]2C[C@H](N(C)[C@@H](C(=O)O)C(C)C)C[C@@H]2c2cccc(F)c2)CC1 | inactive | – | inactive | – | inactive | – | – | – | – | inactive |
| Clc1cc(Cl)c2c(c1)N=C1CCCCCN1C2 | inactive | inactive | inactive | inactive | 29.8 µM (active) | – | – | – | – | inactive |
| CCCC(=O)OCCC(C)C | inactive | inactive | inactive | inactive | inactive | inactive | – | – | – | – |
| COc1cc(C)c(Cc2cnc(N)nc2N)cc1OC | inactive | inactive | inactive | inactive | inactive | inactive | -0.291% | inactive | inactive | – |
| O=c1[nH]nc(-c2ccc([N+](=O)[O-])o2)o1 | inactive | – | inactive | 54.5 µM (active) | 61.1 µM (active) | – | – | – | – | inactive |
| COc1ccc(CN(CCN(C)C)c2ncccn2)cc1 | inactive | inactive | inactive | inactive | inactive | inactive | -0.0529% | inactive | inactive | – |
| CC/C=C\CCO | inactive | inactive | inactive | inactive | inactive | inactive | – | – | – | – |
| CCC(C(=O)O)c1ccc(N2Cc3ccccc3C2=O)cc1 (centres undefined) | inactive | – | inactive | inactive | 4.73 µM (active) | inactive | – | – | – | – |
| O=C1c2ccccc2C(=O)C1c1ccc2ccccc2n1 | inactive | 9.59 µM (active) | – | 6.05 µM (active) | 1.91 µM (active) | – | – | – | – | inactive |
| O=C(N[C@@H](Cc1ccccc1)[C@@H](O)C(=O)N1C[C@@H](O)[C@@H](O)C1)c1cc2cc(Cl)ccc2[nH]1 | inactive | inactive | inactive | inactive | inactive | inactive | – | – | – | – |

| SMILES | outcome [1] | Potency [2] | Potency [3] | Potency [4] | Potency [5] | Potency [6] | max activation [7] | Potency [8] | Potency [9] | Potency [10] |
| --- | --- | --- | --- | --- | --- | --- | --- | --- | --- | --- |
| O=C(NC1CCN(CCc2c[nH]c3ccccc23)CC1)c1ccccc1 | inactive | inactive | – | inactive | inactive | – | -9.19% | – | inactive | inactive |
| Oc1ccc(CCNCCCCCCNCCc2ccccc2)cc1O | inactive | – | inactive | inactive | inactive | – | – | – | – | inactive |
| CCC(CC)C(=O)O | inactive | inactive | inactive | inactive | inactive | inactive | – | – | – | – |
| OCCOc1cccc(OCCO)c1 | inactive | – | inactive | inactive | inactive | inactive | – | – | – | – |
| COC(=O)/C=C/C(C)=C\C=C\C(C)=C\C=C\C=C(C)\C=C\C=C(C)\C=C\C(=O)O | inactive | – | inactive | inactive | 54.5 µM (active) | inactive | – | – | – | – |
| O=C(O)c1ccncc1 | inactive | inactive | inactive | inactive | – | – | – | – | – | inactive |
| Nc1cccc2c(=O)[nH][nH]c(=O)c12 | – | inactive | inactive | inactive | inactive | inactive | – | – | – | inactive |
| CCCCCCC/C=C/C=O | inactive | inactive | – | inactive | inactive | inactive | – | – | – | – |
| CC(C)(C)N | – | inactive | inactive | inactive | inactive | inactive | – | – | – | inactive |
| CC(=O)Nc1cccc(N)c1 | inactive | inactive | – | inactive | inactive | inactive | – | – | – | – |
| Clc1nc2ccccc2nc1Cl | inactive | inactive | inactive | inactive | 61.8 µM (active) | inactive | – | – | – | – |
| CC(C)(Cc1c[nH]c2ccccc12)NCC(O)COc1ccccc1C#N (centres undefined) | inactive | inactive | inactive | inactive | inactive | – | 11.7% | 12.6 µM (active) | 28.2 µM (active) | inactive |
| S=c1[nH][nH]c(=S)s1 | inactive | inactive | inactive | inactive | inactive | – | – | – | – | inactive |
| Cc1cc(C)c(C)c(O)c1 | inactive | inactive | inactive | inactive | inactive | inactive | – | – | – | – |
| CC[C@H](NC(C)C)[C@H](O)c1ccc(O)c2[nH]c(=O)ccc12 | inactive | – | inactive | inactive | inactive | inactive | -3.27% | inactive | inactive | – |
| C=CCCC | inactive | inactive | inactive | inactive | inactive | inactive | – | – | – | – |
| COc1cccc([C@H](O)C2CCN(CCc3ccc(F)cc3)CC2)c1OC | inactive | inactive | inactive | inactive | inactive | – | – | – | – | inactive |
| O=Cc1ccc([N+](=O)[O-])cc1 | – | inactive | inactive | inactive | – | inactive | – | – | – | inactive |
| CCC[Si](OC)(OC)OC | inactive | inactive | inactive | inactive | inactive | inactive | – | – | – | – |
